Measurements as given in PubChem BioAssay (NCI).
The panel holds about 83,000 compounds, 20% with a hit somewhere; the sample as a whole holds those more often.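 Cell lines were cultured in 96-well plates, exposed to a single compound concentration, and assessed for percent growth 48 hours later.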 Active and inactive are the calls of the source. The calls were made as follows: active = growth percent below 10; inactive = the rest.

Each molecule was assayed on K-562 leukemia (assay: NCI-60 one-dose screen, 48 h (100 = growth as untreated, 0 = no growth, -100 = all killed)). Conditions: 10 µM unless noted.

For `Oc1c(Cl)cc(Cl)c(Cl)c1Cc1c(O)c(Cl)cc(Cl)c1Cl`, which growth is on record?
The growth was 4.84% (active).

How did the growth turn out when `COc1cc(C2CC(c3ccc(C)cc3)=NN2C=O)ccc1OCCN(C)C` (centres undefined) was run?
The growth was 83% (inactive).

With `NS(=O)(=O)c1cc(C2(O)NC(=O)c3ccccc32)ccc1Cl` (centres undefined) as the molecule, how does the growth read?
The growth was 111% (inactive).

Which growth does the source give for `CCn1cnc(C[C@H](NC(=O)[C@H](CCCCNC(=O)Nc2cc(C(F)(F)F)cc(C(F)(F)F)c2)NC(=O)Nc2cc(C(F)(F)F)cc(C(F)(F)F)c2)C(=O)OC)c1` here?
Its growth is -80.2% [100 µM] (active).

For `CS(=O)(=O)N1CCN(Cc2cc3nc(-c4cccc5[nH]ncc45)nc(N4CCOCC4)c3s2)CC1` (tested in a mixture with another compound), which growth is on record?
The growth was 58.5% (inactive).

How did the growth turn out when `CN(C)c1ccc(-c2nc3ncc(Br)cc3o2)cc1` was run?
The growth was 81.5% (inactive).

For `COc1ccc(-c2cc(-c3nnc(SCC(=O)Nc4ccc(C(C)=O)cc4)n3-c3ccccc3)c3ccccc3n2)cc1OC`, which growth is on record?
The growth was 110% (inactive).

With `Nc1nc(NC2CC2)c2ncn(C3C=CC(CO)C3)c2n1` (centres undefined) as the molecule, how does the growth read?
Its growth is 84.2% (inactive).

With `C[C@]12CCC(=O)C=C1CC[C@H]1[C@@H]3C[C@@H](O)[C@](O)(C(=O)CO)[C@@]3(C)C[C@H](O)[C@@]12F` as the molecule, how does the growth read?
Its growth is 110% (inactive).

How did the growth turn out when `NS(=O)(=O)c1cc2c(cc1Cl)NC=NS2(=O)=O` was run?
Its growth is 120% (inactive).

How did the growth turn out when `COc1cnc2c(c1)C(=O)c1c-2n(CCCn2ccnc2)c(=O)c2cc(F)ccc12` was run?
The growth was -4.93% (active).

Which growth does the source give for `NC(=O)c1cc(Br)cc(Br)c1NS(=O)(=O)c1ccccc1` here?
The growth was 122% (inactive).

With `CN(C)c1ccc(-n2nc3ccccc3n2)cc1` as the molecule, how does the growth read?
The growth was 70.1% (inactive).

How did the growth turn out when `CC1CN(C2CCCCC2)C(=O)NC1=O` (centres undefined) was run?
Its growth is 103% (inactive).

With `O=C1C=CC(=O)N1c1ccccc1N1C(=O)C=CC1=O` as the molecule, how does the growth read?
Its growth is 50.2% (inactive).

`Cc1n(Cc2ccc3ccccc3c2)c2ccccc2[n+]1Cc1ccc2ccccc2c1` was tested. Which growth did it give?
The growth was -63.1% (active).

`C[C@H]1O[C@@H](O[C@H]2[C@@H](O)C[C@H](O[C@H]3[C@@H](O)C[C@H](O[C@H]4CC[C@]5(C)C6C[C@@H](O)[C@]7(C)[C@@H](C8=CC(=O)OC8)CC[C@]7(O)C6CC[C@@H]5C4)O[C@@H]3C)O[C@@H]2C)C[C@H](O)[C@@H]1O` (some centres undefined) was tested. Which growth did it give?
The growth was -24.2% (active).

For `O=C(CNc1ccc2c(c1)C(=O)c1ccccc1C2=O)Nc1ccc2c(c1)C(=O)c1ccccc1C2=O`, which growth is on record?
Its growth is -30.2% (active).

With `Cc1sc2nc(N3CCCCC3)[nH]c(=O)c2c1C` as the molecule, how does the growth read?
The growth was 91.2% (inactive).

With `NC(=NCCCCCCN=C(N)/N=C(\N)Nc1ccc(Cl)cc1)/N=C(\N)Nc1ccc(Cl)cc1` as the molecule, how does the growth read?
The growth was 8.11% (active).

Which growth does the source give for `COc1cc(NC(=O)NCc2ccco2)ccc1-c1ccc(NC(=O)NCc2ccco2)cc1OC` here?
Its growth is 36% (inactive).

How did the growth turn out when `CSc1nc(Nc2ccc(S(=O)(=O)Nc3ccon3)cc2)c(C#N)c(-c2ccc(Cl)cc2)n1` was run?
The growth was -0.642% (active).

With `COP(=O)(OC)C(c1ccc(O)cc1)(c1ccc(O)cc1)c1ccc(O)cc1` as the molecule, how does the growth read?
Its growth is 90.6% (inactive).

How did the growth turn out when `C=C1CCC2C(C)(COC(=O)CC)C(OC(=O)CC)CCC2(C)C1C/C=C1/C(=O)OCC1OC(=O)CC` (centres undefined) was run?
The growth was 2.81% (active).

How did the growth turn out when `Cc1cnc2nc(-c3ccc(N(C)C)cc3)cn2c1` was run?
Its growth is 97.1% (inactive).

Which growth does the source give for `Cc1ccc2nc3c(n2c1)C(=O)C(=O)c1ccccc1-3` here?
Its growth is -48.3% (active).

How did the growth turn out when `CC(C)=CCCC(C)c1ccc(C)c2c1OCN(CC1CCNCC1)C2` (centres undefined) was run?
Its growth is 0.575% (active).

Which growth does the source give for `CCOc1cc(/C=C/C(=O)C(C(=O)/C=C/c2ccc(OC(=O)CNc3nc4ccccc4[nH]3)c(OCC)c2)C(=O)CNc2nc3ccccc3[nH]2)ccc1OC(=O)CNc1nc2ccccc2[nH]1` here?
The growth was -26.2% (active).

For `COc1ccc(C(=O)/C=C/c2cccc(Nc3ccnc4cc(Cl)ccc34)c2)cc1`, which growth is on record?
The growth was 21% (inactive).

These molecules were tested on MALME-3M melanoma in the same assay as above. Conditions: 10 µM unless noted.

How did the growth turn out when `COc1cc(C2CC(C3C(=O)N(C)C(=O)N(C)C3=O)=NN2C=O)cc(OC)c1OC` (centres undefined) was run?
The growth was 109% (inactive).

Which growth does the source give for `C=C1CCC2C3(C)COC(c4ccccc4)OC3CCC2(C)C1C/C=C1/C(=O)OCC1OC(C)=O` (centres undefined) here?
The growth was 105% (inactive).

With `Clc1ccc(C2=NN(c3ccc(Cl)cc3)C(c3cccc(Nc4ccnc5cc(Cl)ccc45)c3)C2)cc1` (centres undefined) as the molecule, how does the growth read?
Its growth is 87.1% (inactive).

For `CC(=O)N1N=C(c2ccc(Nc3nc(NCCO)nc(NCCO)n3)cc2)CC1c1ccc(Cl)cc1` (centres undefined), which growth is on record?
Its growth is 91% (inactive).

For `O=C(c1ccccc1)c1ccc(Oc2ccc([N+](=O)[O-])cc2[N+](=O)[O-])cc1`, which growth is on record?
Its growth is 70.2% (inactive).

How did the growth turn out when `O=C(C(=O)N1CCOCC1)c1cn(CCCn2cc(C(=O)C(=O)N3CCOCC3)c3ccccc32)c2ccccc12` was run?
Its growth is 99.8% (inactive).

For `CC(C)CC1NC(=O)C(CCCN)NC(=O)C(C(C)C)NC(=O)C2CCCN2C(=O)C(Cc2ccccc2)NC(=O)C(CC(C)C)NC(=O)C(CCCN)NC(=O)C(C(C)C)NC(=O)C2CCCN2C(=O)C(Cc2ccccc2)NC1=O` (centres undefined), which growth is on record?
The growth was -76.3% (active).

`Cc1csc(C#Cc2cncc(O)c2)n1` was tested. Which growth did it give?
The growth was 96.7% (inactive).

For `COc1cc(/C=C/C(=O)C(C(=O)/C=C/c2ccc(OC(=O)CCNC34CC5CC(CC(C5)C3)C4)c(OC)c2)C(=O)CCNC23CC4CC(CC(C4)C2)C3)ccc1OC(=O)CCNC12CC3CC(CC(C3)C1)C2` (centres undefined), which growth is on record?
Its growth is 18.6% (inactive).

Which growth does the source give for `C/C=C(/C(=C/C)c1ccc(O)cc1)c1ccc(O)cc1` here?
Its growth is 23.1% (inactive).

`COc1cc(/C=C/C(=O)CC(=O)/C=C/c2ccc(OC(=O)CCNC34CC5CC(CC(C5)C3)C4)c(OC)c2)ccc1OC(=O)CCNC12CC3CC(CC(C3)C1)C2` was tested. Which growth did it give?
The growth was 38.6% (inactive).

Which growth does the source give for `Oc1c(Cl)cc(Cl)c(Cl)c1Cc1c(O)c(Cl)cc(Cl)c1Cl` here?
Its growth is -21.1% (active).

With `COc1cc(C2CC(c3ccc(C)cc3)=NN2C=O)ccc1OCCN(C)C` (centres undefined) as the molecule, how does the growth read?
The growth was 83.1% (inactive).

How did the growth turn out when `NS(=O)(=O)c1cc(C2(O)NC(=O)c3ccccc32)ccc1Cl` (centres undefined) was run?
Its growth is 95.4% (inactive).

For `CCn1cnc(C[C@H](NC(=O)[C@H](CCCCNC(=O)Nc2cc(C(F)(F)F)cc(C(F)(F)F)c2)NC(=O)Nc2cc(C(F)(F)F)cc(C(F)(F)F)c2)C(=O)OC)c1`, which growth is on record?
Its growth is -69.6% [100 µM] (active).

How did the growth turn out when `CS(=O)(=O)N1CCN(Cc2cc3nc(-c4cccc5[nH]ncc45)nc(N4CCOCC4)c3s2)CC1` (tested in a mixture with another compound) was run?
The growth was -15.2% (active).

How did the growth turn out when `CN(C)c1ccc(-c2nc3ncc(Br)cc3o2)cc1` was run?
Its growth is 118% (inactive).

How did the growth turn out when `COc1ccc(-c2cc(-c3nnc(SCC(=O)Nc4ccc(C(C)=O)cc4)n3-c3ccccc3)c3ccccc3n2)cc1OC` was run?
Its growth is 97.2% (inactive).

With `Nc1nc(NC2CC2)c2ncn(C3C=CC(CO)C3)c2n1` (centres undefined) as the molecule, how does the growth read?
Its growth is 105% (inactive).

How did the growth turn out when `C[C@]12CCC(=O)C=C1CC[C@H]1[C@@H]3C[C@@H](O)[C@](O)(C(=O)CO)[C@@]3(C)C[C@H](O)[C@@]12F` was run?
Its growth is 87% (inactive).

For `NS(=O)(=O)c1cc2c(cc1Cl)NC=NS2(=O)=O`, which growth is on record?
Its growth is 103% (inactive).

How did the growth turn out when `COc1cnc2c(c1)C(=O)c1c-2n(CCCn2ccnc2)c(=O)c2cc(F)ccc12` was run?
Its growth is -52.2% (active).

`NC(=O)c1cc(Br)cc(Br)c1NS(=O)(=O)c1ccccc1` was tested. Which growth did it give?
The growth was 94.1% (inactive).

With `CN(C)c1ccc(-n2nc3ccccc3n2)cc1` as the molecule, how does the growth read?
The growth was 117% (inactive).

How did the growth turn out when `CC1CN(C2CCCCC2)C(=O)NC1=O` (centres undefined) was run?
The growth was 108% (inactive).

`O=C1C=CC(=O)N1c1ccccc1N1C(=O)C=CC1=O` was tested. Which growth did it give?
Its growth is 144% (inactive).

For `Cc1n(Cc2ccc3ccccc3c2)c2ccccc2[n+]1Cc1ccc2ccccc2c1`, which growth is on record?
Its growth is -39.7% (active).

How did the growth turn out when `C[C@H]1O[C@@H](O[C@H]2[C@@H](O)C[C@H](O[C@H]3[C@@H](O)C[C@H](O[C@H]4CC[C@]5(C)C6C[C@@H](O)[C@]7(C)[C@@H](C8=CC(=O)OC8)CC[C@]7(O)C6CC[C@@H]5C4)O[C@@H]3C)O[C@@H]2C)C[C@H](O)[C@@H]1O` (some centres undefined) was run?
The growth was -57.2% (active).

How did the growth turn out when `O=C(CNc1ccc2c(c1)C(=O)c1ccccc1C2=O)Nc1ccc2c(c1)C(=O)c1ccccc1C2=O` was run?
Its growth is -81.2% (active).

How did the growth turn out when `Cc1sc2nc(N3CCCCC3)[nH]c(=O)c2c1C` was run?
Its growth is 100% (inactive).

How did the growth turn out when `NC(=NCCCCCCN=C(N)/N=C(\N)Nc1ccc(Cl)cc1)/N=C(\N)Nc1ccc(Cl)cc1` was run?
The growth was 26.7% (inactive).

With `COc1cc(NC(=O)NCc2ccco2)ccc1-c1ccc(NC(=O)NCc2ccco2)cc1OC` as the molecule, how does the growth read?
The growth was 78% (inactive).

For `CSc1nc(Nc2ccc(S(=O)(=O)Nc3ccon3)cc2)c(C#N)c(-c2ccc(Cl)cc2)n1`, which growth is on record?
Its growth is 111% (inactive).

Which growth does the source give for `COP(=O)(OC)C(c1ccc(O)cc1)(c1ccc(O)cc1)c1ccc(O)cc1` here?
Its growth is 127% (inactive).

For `C=C1CCC2C(C)(COC(=O)CC)C(OC(=O)CC)CCC2(C)C1C/C=C1/C(=O)OCC1OC(=O)CC` (centres undefined), which growth is on record?
The growth was 2.98% (active).

How did the growth turn out when `Cc1cnc2nc(-c3ccc(N(C)C)cc3)cn2c1` was run?
The growth was 97.8% (inactive).

Which growth does the source give for `Cc1ccc2nc3c(n2c1)C(=O)C(=O)c1ccccc1-3` here?
Its growth is -85.2% (active).

For `CC(C)=CCCC(C)c1ccc(C)c2c1OCN(CC1CCNCC1)C2` (centres undefined), which growth is on record?
Its growth is 94.1% (inactive).

`CCOc1cc(/C=C/C(=O)C(C(=O)/C=C/c2ccc(OC(=O)CNc3nc4ccccc4[nH]3)c(OCC)c2)C(=O)CNc2nc3ccccc3[nH]2)ccc1OC(=O)CNc1nc2ccccc2[nH]1` was tested. Which growth did it give?
The growth was -35.1% (active).

How did the growth turn out when `COc1ccc(C(=O)/C=C/c2cccc(Nc3ccnc4cc(Cl)ccc34)c2)cc1` was run?
Its growth is 44% (inactive).
